Experimental data taken from PubChem BioAssay (Tox21).
Inconclusive results are not listed. Active and inactive are the calls of the source. Unless noted, calls come from the whole dose curve; as a rule, active = well fitted curve in the direction sought with a large enough effect in the repeat runs; inconclusive = weak or mixed curves; inactive = no such curve, though single readings can be large; an effect the other way counts as inactive or inconclusive.

How the values were obtained:
[1] = biological target: Estrogen receptor (Homo sapiens) (UniProt P03372); assay: qHTS assay to identify small molecule agonists of the estrogen receptor alpha (ER-alpha) signaling pathway in the presence of an antagonist (AID 1259383; calls by dose curve; note: top concentration of the series differs between compounds; nearly all actives have a fitted effect of over 15% in size)
Estrogen receptor (Homo sapiens), sequence (P03372 whole entry, looked up): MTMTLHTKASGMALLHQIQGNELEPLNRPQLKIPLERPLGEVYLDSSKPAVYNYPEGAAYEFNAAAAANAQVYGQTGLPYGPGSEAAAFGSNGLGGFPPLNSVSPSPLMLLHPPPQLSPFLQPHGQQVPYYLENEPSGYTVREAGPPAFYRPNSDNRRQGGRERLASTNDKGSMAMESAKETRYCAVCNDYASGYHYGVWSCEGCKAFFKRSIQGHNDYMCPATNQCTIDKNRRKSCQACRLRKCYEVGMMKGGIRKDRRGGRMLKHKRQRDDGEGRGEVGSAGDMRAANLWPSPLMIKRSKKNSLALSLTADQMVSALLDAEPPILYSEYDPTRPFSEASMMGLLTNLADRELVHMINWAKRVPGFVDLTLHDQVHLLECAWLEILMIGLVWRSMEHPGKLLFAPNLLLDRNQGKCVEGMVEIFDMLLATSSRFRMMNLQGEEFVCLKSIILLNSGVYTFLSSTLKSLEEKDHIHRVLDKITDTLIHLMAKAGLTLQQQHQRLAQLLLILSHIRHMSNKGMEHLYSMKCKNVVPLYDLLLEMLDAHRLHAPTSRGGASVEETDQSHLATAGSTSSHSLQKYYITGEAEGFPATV
In short: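 VM7Luc4E2, endog. ER-alpha + 4×ERE-luc; charcoal-stripped FBS, phenol red-free, 5 d; 24hr plating; +10.0nM ICI-182,780 (final); cpds 15 conc, 22hr, 37C/5% CO2; ONE-Glo luminescence.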

[2] = biological target: Progesterone receptor (Homo sapiens) (UniProt P06401); assay: qHTS assay to identify small molecule agonists of the progesterone receptor (PR) signaling pathway (AID 1346784; calls by dose curve; note: nearly all actives have a fitted effect of over 30% in size; note: potency is the fitted concentration of half-maximal effect)
Progesterone receptor (Homo sapiens), sequence (P06401 whole entry, looked up): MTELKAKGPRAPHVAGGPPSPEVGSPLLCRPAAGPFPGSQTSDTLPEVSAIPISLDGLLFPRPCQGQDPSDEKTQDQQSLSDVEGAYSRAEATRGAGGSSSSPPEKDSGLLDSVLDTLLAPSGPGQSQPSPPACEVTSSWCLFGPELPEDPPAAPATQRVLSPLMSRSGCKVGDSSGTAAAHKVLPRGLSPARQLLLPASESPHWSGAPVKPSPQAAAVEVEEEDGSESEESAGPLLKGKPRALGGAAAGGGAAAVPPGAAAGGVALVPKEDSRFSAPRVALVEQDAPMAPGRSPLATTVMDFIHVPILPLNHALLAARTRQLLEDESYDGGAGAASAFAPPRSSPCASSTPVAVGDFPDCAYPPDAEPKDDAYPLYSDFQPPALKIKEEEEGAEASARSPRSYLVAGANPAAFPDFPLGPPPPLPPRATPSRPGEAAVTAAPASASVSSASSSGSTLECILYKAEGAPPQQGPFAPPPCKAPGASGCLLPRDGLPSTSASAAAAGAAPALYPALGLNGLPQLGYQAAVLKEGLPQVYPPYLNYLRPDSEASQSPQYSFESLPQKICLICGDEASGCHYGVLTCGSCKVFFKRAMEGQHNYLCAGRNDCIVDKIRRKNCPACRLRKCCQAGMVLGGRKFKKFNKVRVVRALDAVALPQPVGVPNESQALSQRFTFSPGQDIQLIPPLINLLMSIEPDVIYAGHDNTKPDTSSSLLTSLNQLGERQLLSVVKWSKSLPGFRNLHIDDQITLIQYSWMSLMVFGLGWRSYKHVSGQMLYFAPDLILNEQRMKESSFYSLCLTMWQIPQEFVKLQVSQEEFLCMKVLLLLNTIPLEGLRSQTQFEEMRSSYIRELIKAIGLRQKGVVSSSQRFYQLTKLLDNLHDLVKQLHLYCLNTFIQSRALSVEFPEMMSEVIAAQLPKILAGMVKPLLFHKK
In short: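 Reporter assay, GripTite PR-UAS-bla HEK 293T cells: 16 hr exposure to DMSO-dissolved compounds at 37C, 5% CO2, in steroid-depleted (2% charcoal-stripped FBS) medium; beta-lactamase measured by FRET fluorescence.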

[3] = biological target: Progesterone receptor (Homo sapiens) (UniProt P06401); assay: qHTS assay to identify small molecule antagonists of the progesterone receptor (PR) signaling pathway (AID 1346795; active = well fitted inhibition curve with a large enough effect in the signal ratio in the repeat runs, not every such curve was filed as active; the % refers to the signal ratio)
In short: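 Stimulus R5020 at 1 nM final; cells HEK293T PR-UAS-bla; medium with 2% charcoal-stripped FBS; compound exposure 16 hr at 37C, 5% CO2; detection by FRET beta-lactamase substrate, 2 hr, room temperature.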

[4] = qHTS assay to identify small molecule antagonists of the progesterone receptor (PR) signaling pathway - cell viability counter screen (AID 1346798); note: series mostly up to about 92 µM; nearly all actives have a fitted effect of over 50% in size
In short: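 In the same plates used for the beta-lactamase readout, cell viability of compound- and R5020-treated PR-UAS-bla HEK293T cells (16 hr, 37C) was assessed by CellTiter-Glo luminescence.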

[5] = qHTS assay to identify small molecule agonists of the progesterone receptor (PR) signaling pathway - cell viability counter screen (AID 1346799; calls by dose curve; note: nearly all actives have a fitted effect of over 45% in size; note: potency is the fitted concentration of half-maximal effect)
In short: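 Multiplexed viability read: CellTiter-Glo luminescence, 30 min RT, following LiveBLAzer FRET measurement on PR-UAS-bla HEK293T cells exposed to compounds 16 hr.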

[6] = qHTS assay to identify small molecule antagonists of the TGF-beta/Smad signaling pathway - cell viability counter screen (AID 1346824); note: nearly all actives have a fitted effect of over 50% in size
In short: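 SBE-bla HEK 293T cells were plated overnight at 37 C, then given compounds in DMSO plus TGF-beta1 (added as 0.25 ng/mL solution) for 5 hr. After the bla read, CellTiter-Glo was added to the same wells and luminescence read after 30 min at room temperature.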

[7] = qHTS assay to identify small molecule agonists of the TGF-beta/Smad signaling pathway - cell viability counter screen (AID 1346829); note: top concentration of the series differs between compounds; nearly all actives have a fitted effect of over 45% in size
In short: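 After overnight seating at 37 C and 5% CO2, reporter cells got compounds for 5 hr and FRET substrate for 2 hr; cell viability then came from CellTiter-Glo luminescence.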

[8] = biological target: Thyrotropin-releasing hormone receptor (Homo sapiens) (UniProt P34981); assay: qHTS assay to identify small molecule antagonists of the thyrotropin-releasing hormone receptor (TRHR) signaling pathway (AID 1346877; active = well fitted inhibition curve with a large enough effect in the repeat runs, not every such curve was filed as active; note: series mostly up to about 51 µM)
Thyrotropin-releasing hormone receptor (Homo sapiens), sequence (P34981 whole entry, looked up): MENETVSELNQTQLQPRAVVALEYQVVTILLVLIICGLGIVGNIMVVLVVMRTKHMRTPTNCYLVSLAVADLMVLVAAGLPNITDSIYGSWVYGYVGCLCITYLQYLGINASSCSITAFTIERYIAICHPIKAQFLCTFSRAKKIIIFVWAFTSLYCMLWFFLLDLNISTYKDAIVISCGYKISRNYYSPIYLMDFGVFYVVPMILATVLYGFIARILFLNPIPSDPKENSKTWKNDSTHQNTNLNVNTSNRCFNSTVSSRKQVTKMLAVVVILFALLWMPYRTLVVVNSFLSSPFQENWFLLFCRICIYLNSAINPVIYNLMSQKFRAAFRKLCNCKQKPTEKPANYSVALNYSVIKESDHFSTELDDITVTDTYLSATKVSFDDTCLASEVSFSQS
In short: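 Intracellular calcium fluorescence, read kinetically every second over 3 min, reports TRH-evoked signalling in HEK293 cells carrying TRHR. Test compounds were added 5 min ahead of a 1 nM TRH challenge.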

[9] = biological target: Thyrotropin-releasing hormone receptor (Homo sapiens) (UniProt P34981); assay: qHTS assay to identify small molecule agonists of the thyrotropin-releasing hormone receptor (TRHR) signaling pathway (AID 1346891; calls by dose curve; note: series mostly up to about 58 µM)
In short: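 Readout was intracellular calcium fluorescence in TRHR-Hek293 cells. Cells were incubated 18 h, dye-loaded 2 h at 37 °C, and treated with compound in agonist mode.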

[10] = Human pregnane X receptor (PXR) small molecule agonists, qHTS cell viability counter screen (AID 1346977); note: nearly all actives have a fitted effect of over 50% in size
In short: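 In each well, the PXR reporter HepG2 line was checked for viability: CellTiter-Fluor reagent added 23hr post-dosing, fluorescence read after 1hr incubation at 37C.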

[11] = Caspase-3/7 induction in HepG2 cells by small molecules, qHTS assay (AID 1346978); note: nearly all actives have a fitted effect of over 15% in size
In short: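 Wild-type HepG2 cells (2,000/well) were settled 5 h at 37 C, 5% CO2, then exposed to compounds in DMSO for 17 h. Caspase-3/7 activity was read by luminescence 30 min after adding Caspase-Glo 3/7 reagent at room temperature.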

[12] = Caspase-3/7 induction in CHO-K1 cells by small molecules, qHTS cell viability counter screen (AID 1346979); note: nearly all actives have a fitted effect of over 35% in size
In short: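 Following a 5hr settling period, CHO-K1 cells at 1,500 per well received DMSO-dissolved compounds. Cell viability was quantified 16hr later by CellTiter-Fluor fluorescence, measured after 1hr with reagent at 37C.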

[13] = Caspase-3/7 induction in CHO-K1 cells by small molecules, qHTS assay (AID 1346980); note: nearly all actives have a fitted effect of over 15% in size
In short: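 Wild-type cells were seeded at 1,500 per well and settled 5 hr at 37 C, 5% CO2, then exposed to DMSO-dissolved compounds for 17 hr. Caspase-Glo 3/7 reagent was added, and luminescence was read after 30min at room temperature.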

[14] = Caspase-3/7 induction in HepG2 cells by small molecules, qHTS cell viability counter screen (AID 1346981); note: series mostly up to about 92 µM; nearly all actives have a fitted effect of over 30% in size
In short: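 HepG2, WT, 2,000 cells/well; 5 hr pre-incubation 37 C/5% CO2; compound pin-transferred from DMSO; 16 hr exposure; CellTiter-Fluor, 1 hr; fluorescence read.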

[15] = biological target: Nuclear receptor subfamily 1 group I member 2 (Homo sapiens) (UniProt O75469); assay: Human pregnane X receptor (PXR) small molecule agonists, qHTS assay (AID 1346982); note: nearly all actives have a fitted effect of over 35% in size; note: potency is the fitted concentration of half-maximal effect
Nuclear receptor subfamily 1 group I member 2 (Homo sapiens), sequence (O75469 whole entry, looked up): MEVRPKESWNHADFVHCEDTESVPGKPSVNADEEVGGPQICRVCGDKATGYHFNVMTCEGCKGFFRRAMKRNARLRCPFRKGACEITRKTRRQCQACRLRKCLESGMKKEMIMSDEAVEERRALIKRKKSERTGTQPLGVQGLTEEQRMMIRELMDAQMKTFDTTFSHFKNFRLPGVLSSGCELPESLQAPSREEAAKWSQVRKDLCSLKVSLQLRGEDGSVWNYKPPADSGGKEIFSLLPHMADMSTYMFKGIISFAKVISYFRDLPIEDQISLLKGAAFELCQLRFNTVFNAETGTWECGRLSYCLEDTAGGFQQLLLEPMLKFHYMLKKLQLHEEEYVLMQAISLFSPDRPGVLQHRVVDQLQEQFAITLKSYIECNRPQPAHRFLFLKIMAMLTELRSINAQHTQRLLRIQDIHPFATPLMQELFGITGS
In short: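 Luciferase signal from ONE-Glo (30 min, room temperature) measured activation of hPXR-driven CYP3A4 reporter expression in PXR-Luc HepG2 cells treated with compounds for 24 hr at 37 C.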

[16] = qHTS assay to identify small molecule agonists of the TGF-beta/Smad signaling pathway (AID 1346859; active = well fitted activation curve with a large enough effect in the signal ratio in the repeat runs, not every such curve was filed as active; the % refers to the signal ratio; note: series mostly up to about 77 µM)
In short: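 Screening used HEK 293T SBE-bla cells at 4,000/well. Test agents: 5 hr, 37 C. Detection: FRET substrate, 2 hr RT, then excitation 405 nm with emissions at 460 and 530 nm.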

[17] = qHTS assay to identify small molecule agonists or antagonists of the thyroid stimulating hormone receptor (TSHR) signaling pathway - wild type cell line counter screen (AID 1259384; calls by dose curve)
In short: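 Wild-type HEK293 cells were plated 18 h at 37 C/5% CO2, pin-dosed with compound plus Ro20-1724 medium, held 30 min at room temperature, then given cAMP-d2 and anti-cAMP-cryptate; fluorescence was read after 1 h. Fifteen concentrations, triplicate.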

[18] = biological target: Thyrotropin receptor (Homo sapiens) (UniProt P16473); assay: qHTS assay to identify small molecule antagonists of the thyroid stimulating hormone receptor (TSHR) signaling pathway (AID 1259385; calls by dose curve; note: nearly all actives have a fitted effect of over 20% in size)
Thyrotropin receptor (Homo sapiens), sequence (P16473 whole entry, looked up): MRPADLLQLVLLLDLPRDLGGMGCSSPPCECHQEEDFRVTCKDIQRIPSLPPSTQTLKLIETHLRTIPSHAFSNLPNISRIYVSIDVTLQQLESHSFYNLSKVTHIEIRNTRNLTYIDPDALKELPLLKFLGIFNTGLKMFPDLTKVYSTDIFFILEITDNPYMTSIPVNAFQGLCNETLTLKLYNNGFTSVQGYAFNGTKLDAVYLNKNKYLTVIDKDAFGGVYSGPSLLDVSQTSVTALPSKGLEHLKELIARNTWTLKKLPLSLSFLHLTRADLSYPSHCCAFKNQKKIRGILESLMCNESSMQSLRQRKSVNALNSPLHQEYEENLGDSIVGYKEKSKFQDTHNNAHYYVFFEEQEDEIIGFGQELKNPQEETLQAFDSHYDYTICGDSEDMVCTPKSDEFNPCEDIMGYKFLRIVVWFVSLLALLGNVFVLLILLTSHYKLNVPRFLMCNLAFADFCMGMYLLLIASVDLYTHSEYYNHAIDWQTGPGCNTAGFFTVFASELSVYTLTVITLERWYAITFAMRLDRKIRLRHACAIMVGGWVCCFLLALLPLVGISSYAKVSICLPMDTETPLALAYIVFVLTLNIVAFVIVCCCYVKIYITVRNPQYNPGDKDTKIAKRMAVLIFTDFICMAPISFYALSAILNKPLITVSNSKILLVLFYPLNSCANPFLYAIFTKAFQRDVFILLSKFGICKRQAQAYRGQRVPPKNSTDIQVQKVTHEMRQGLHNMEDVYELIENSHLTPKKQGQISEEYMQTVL
In short: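 TSHR-HEK293 cells were plated and held 18 h at 37C/5% CO2, then given compound plus Ro20-1724 and stimulated with TSH at 1.5 ng/mL final. After 30 min at room temperature, cAMP was detected with cAMP-d2/anti-cAMP-cryptate (1 h) by fluorescence.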

[19] = qHTS assay to identify small molecule agonists of the estrogen receptor alpha (ER-alpha) signaling pathway in the presence of an antagonist - cell viability counter screen (AID 1259386);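 note: series mostly up to about 92 µM; cells exposed to compounds for 22 h at 37 °C before the viability read; nearly all actives have a fitted effect of over 30% in size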
In short: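 VM7Luc4E2, stripped-serum pre-culture 5 d; 24hr plating; +ICI-182,780 10.0nM final; cpds 15 conc, 22hr, 37C/5% CO2; CellTiter-Fluor added at 21hr, fluorescence 1hr later.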
% is set by controls: 0 for no effect and ±100 for the full control effect.

CC(C)(C)c1ccc(N)cc1
inactive: Potency [1] | Potency [2] | Potency [3] | outcome [4] | Potency [5] | outcome [6] | outcome [7] | outcome [8] | Potency [9] | outcome [10] | outcome [11] | Potency [12] | outcome [13] | outcome [14]
active: Potency [15] 68.6 µM

NNC(=O)CCCCC(=O)NN
inactive: Potency [1] | Potency [2] | Potency [3] | outcome [4] | Potency [5] | outcome [7] | outcome [16] | outcome [8] | Potency [9] | outcome [10] | outcome [11] | Potency [12] | outcome [13] | outcome [14] | Potency [15]

Cc1ccc(O)c([N+](=O)[O-])c1
active: Potency [5] 24.6 µM
inactive: Potency [1] | Potency [3] | outcome [6] | outcome [7] | outcome [8] | Potency [9] | outcome [10] | outcome [11] | Potency [12] | outcome [13] | outcome [14] | Potency [15]

CCCCCCCCOCCC#N
inactive: outcome [17] | outcome [18] | outcome [19] | Potency [2] | Potency [3] | outcome [4] | Potency [5] | outcome [6] | outcome [7] | outcome [16] | outcome [8] | Potency [9] | outcome [10] | outcome [11] | Potency [12] | outcome [13] | outcome [14] | Potency [15]

COC(=O)C(c1ccccc1Cl)N1CCc2sccc2C1 (stereo not given)
inactive: outcome [17] | outcome [18] | outcome [19] | Potency [2] | outcome [4] | Potency [5] | outcome [6] | outcome [7] | outcome [16] | outcome [8] | Potency [9] | outcome [10] | outcome [11] | Potency [12] | outcome [13] | outcome [14]

Cc1ccc2cccnc2c1
inactive: Potency [1] | Potency [2] | outcome [4] | Potency [5] | outcome [7] | outcome [8] | Potency [9] | outcome [10] | Potency [12] | outcome [13] | outcome [14] | Potency [15]

O=C[C@@H](O)[C@H](O)[C@H](O)CO
inactive: outcome [17] | outcome [18] | outcome [19] | Potency [2] | Potency [3] | outcome [4] | Potency [5] | outcome [6] | outcome [7] | outcome [16] | outcome [8] | Potency [9] | outcome [10] | outcome [11] | Potency [12] | outcome [13] | outcome [14] | Potency [15]

Cc1cc(N)no1
inactive: outcome [17] | outcome [18] | outcome [19] | Potency [2] | Potency [3] | outcome [4] | Potency [5] | outcome [7] | outcome [16] | outcome [8] | Potency [9] | outcome [10] | Potency [12] | outcome [13] | outcome [14] | Potency [15]

c1cc2ccc3ccc4ccc5cccc6c(c1)c2c3c4c56
active: Potency [2] 0.385 µM
inactive: activity change, negative = inhibition [18] -1.71% [at 3.27 µM] | activity change, negative = cytotoxicity [19] 1.86% [at 3.27 µM] | activity change, negative = inhibition [3] 17.5% [at 3.27 µM] | activity change, negative = cytotoxicity [4] 2.42% [at 3.27 µM] | activity change, negative = cytotoxicity [7] 8.19% [at 2.72 µM] | activity change, negative = cytotoxicity [10] 0.555% [at 3.27 µM] | caspase activation [11] 1.34% [at 3.27 µM] | activity change, negative = cytotoxicity [12] 14.9% [at 3.27 µM] | caspase-3/7 activation [13] 0.273% [at 3.27 µM] | activity change, negative = cytotoxicity [14] -2.99% [at 3.27 µM] | activation [15] 3.44% [at 3.27 µM]
